Source: PubChem BioAssay (Tox21)
Inconclusive results are not listed. Calls of active or inactive are those of the source. Unless noted, calls come from the whole dose curve; as a rule, active = well fitted curve in the direction sought with a large enough effect in the repeat runs; inconclusive = weak or mixed curves; inactive = no such curve, though single readings can be large; an effect the other way counts as inactive or inconclusive.

Experiments:
[1] = qHTS assay for small molecule agonists of the p53 signaling pathway (AID 651631; calls by dose curve; note: nearly all actives have a fitted effect of over 15% in size)
In short: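 HCT-116 cells carrying a beta-lactamase reporter under p53 response elements were dosed with compound for 16 h at 37 °C. LiveBLAzer B/G FRET substrate was then added for 2 h at room temperature, and fluorescence intensity was read to detect pathway agonism.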

[2] = qHTS assay for small molecules that induce genotoxicity in human embryonic kidney cells expressing luciferase-tagged ATAD5 (AID 651632); note: nearly all actives have a fitted effect of over 15% in size
In short: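 ATAD5-luc HEK293T, 2,000 cells/well; cpd or DMSO pin-transferred; 16 hr, 37C/5% CO2; Amplite 30 min RT; luminescence.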

[3] = qHTS assay for small molecule agonists of the p53 signaling pathway - cell viability (AID 651633; calls by dose curve;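 note: p53RE-bla HCT reporter cells with a stable beta-lactamase p53 reporter; series mostly up to about 83 µM; nearly all actives have a fitted effect of over 30% in size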)
In short: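 p53RE-bla cells, seeded at 4,000 per well and rested 5 h at 37 C/5% CO2, received compounds in DMSO for 16 h at 37 C. CellTiter-Glo was then added, and luminescence was read after 30 min at room temperature to gauge cytotoxicity.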

[4] = qHTS assay for small molecules that induce genotoxicity in human embryonic kidney cells expressing luciferase-tagged ATAD5 - cell viability (AID 651634; calls by dose curve; note: nearly all actives have a fitted effect of over 25% in size)
In short: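 Fluorescence from CellTiter-Fluor, reporting protease activity within live cells, served as the viability read-out. HEK293T cells carrying luciferase-tagged ATAD5 had been treated with compound for 15.5 hr at 37C.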

[5] = qHTS assay for small molecule disruptors of the mitochondrial membrane potential - cell viability (AID 720634; calls by dose curve;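 note: human HepG2 liver cancer cells; series mostly up to about 83 µM; nearly all actives have a fitted effect of over 20% in size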)
In short: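 Cells: HepG2, 2,000/well, attached overnight. Compound 1 hr, 37 C/5% CO2. +m-MPI dye, +CellTiter-Glo 30 min RT. Readout: luminescence (ATP).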

[6] = qHTS assay to test for compound auto fluorescence at 590 nm (red) in HepG2 cells (AID 720674)
In short: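 Intrinsic compound fluorescence in the red window (Ex/Em 540/590 nm) is measured in attached HepG2 cells exposed for 1 hr, DMSO vehicle as baseline, benchmarked to Rose Bengal sodium.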

[7] = qHTS assay to test for compound auto fluorescence at 535 nm (green) in HepG2 cells (AID 720675)
[8] = qHTS assay to test for compound auto fluorescence at 460 nm (blue) in HEK293 cells (AID 720678)
In short: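 HEK293 cells (2,000/well, medium with 10% dialyzed FBS) attached 4-5 hr, then exposed to compound overnight at 37C, 5% CO2. Blue fluorescence read at 405/460 nm, with triamterene as reference fluorophore.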

[9] = qHTS assay to test for compound auto fluorescence at 590 nm (red) in HEK293 cells (AID 720679)
In short: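 HEK293 cells (2,000/well, 10% dialyzed FBS) attached 4-5 hr, then dosed with compound or DMSO and incubated overnight at 37C, 5% CO2. Red fluorescence read at 540/590 nm, Rose Bengal sodium as reference fluorophore.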

[10] = qHTS assay for small molecule disruptors of the mitochondrial membrane potential (AID 720635)
In short: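 HepG2 cells (2,000/well) attached overnight at 37C, then took compound for 1 hr at 37C, 5% CO2. Mito-MPS dye was added for 30 min; fluorescence was read at 490/535 nm (monomers) and 540/590 nm (aggregates).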
% is set by controls: 0 for no effect and ±100 for the full control effect.

CC(C)(C)NCCNC(C)(C)C
inactive: outcome [1] | Potency [2] | outcome [3] | Potency [4] | Potency [5] | outcome [6] | outcome [7] | outcome [8] | outcome [9]

COC(=O)NN
inactive: outcome [1] | Potency [2] | Potency [4] | Potency [5] | outcome [6] | outcome [7] | outcome [8] | outcome [9]

ClC(Cl)(Br)Br
inactive: outcome [1] | Potency [2] | Potency [4] | Potency [5] | outcome [6] | outcome [7] | outcome [8] | outcome [9]

Cc1ccc(=O)n(-c2ccccc2)c1
inactive: outcome [1] | Potency [2] | outcome [3] | Potency [4] | Potency [5] | outcome [6] | outcome [7] | outcome [8] | outcome [9]

Cc1cccc(C)c1NC(=O)C(C)N (stereo unspecified)
inactive: outcome [1] | Potency [2] | Potency [4] | Potency [5] | Potency [10] | outcome [6] | outcome [7] | outcome [8] | outcome [9]

CS(=O)(=O)O
inactive: outcome [1] | Potency [2] | outcome [3] | Potency [4] | Potency [5] | outcome [6] | outcome [7] | outcome [8] | outcome [9]

COc1nc(N)nc2c1ncn2[C@@H]1O[C@H](CO)[C@@H](O)[C@@H]1O
inactive: outcome [1] | Potency [2] | outcome [3] | Potency [4] | Potency [5] | outcome [6] | outcome [7] | outcome [8] | outcome [9]

Cn1c(N)c(N=O)c(=O)n(C)c1=O
inactive: outcome [1] | Potency [2] | Potency [4] | Potency [5] | Potency [10] | outcome [6] | outcome [7] | outcome [8] | outcome [9]

C[N+](C)(C)CCCCCC[N+](C)(C)C
inactive: outcome [1] | Potency [2] | outcome [3] | Potency [4] | Potency [5] | outcome [6] | outcome [7] | outcome [9]

CCCCC/C=C\CCC=O
inactive: outcome [1] | Potency [2] | outcome [3] | Potency [4] | Potency [5] | outcome [6] | outcome [7] | outcome [9]

C=CCCCCCCCCC=O
inactive: outcome [1] | Potency [2] | outcome [3] | Potency [4] | Potency [5] | outcome [6] | outcome [7] | outcome [8] | outcome [9]

CC1(C)C(O)C(C)(C)C1O (stereo unspecified)
inactive: outcome [1] | Potency [2] | outcome [3] | Potency [4] | Potency [5] | outcome [6] | outcome [7] | outcome [9]

NS(=O)(=O)c1ccccc1Cl
inactive: outcome [1] | Potency [2] | Potency [4] | Potency [5] | Potency [10] | outcome [6] | outcome [7] | outcome [9]

NC(=O)COCCN1CCN(C(c2ccccc2)c2ccc(Cl)cc2)CC1 (stereo unspecified)
inactive: outcome [1] | Potency [2] | outcome [3] | Potency [4] | Potency [5] | outcome [6] | outcome [7] | outcome [8] | outcome [9]

CC(=O)CC(C)(C)C1CCCCC1
inactive: outcome [1] | Potency [2] | Potency [4] | Potency [5] | outcome [6] | outcome [7] | outcome [8] | outcome [9]

COc1ccc2c(c1)c(CC(=O)OCC(=O)O)c(C)n2C(=O)c1ccc(Cl)cc1
inactive: outcome [1] | Potency [2] | outcome [3] | Potency [4] | Potency [5] | outcome [6] | outcome [7] | outcome [8] | outcome [9]

COc1cc(C(=O)N2CCCCCCC2)cc(OC)c1OC
inactive: outcome [1] | Potency [2] | outcome [3] | Potency [4] | Potency [5] | outcome [6] | outcome [7] | outcome [8] | outcome [9]

CCCCCCCCCCCCCC=O
inactive: activation [1] -3.36% [at 8.3 µM] | activation [2] 2.51% [at 8.08 µM] | activity, negative = cytotoxicity [4] 13.3% [at 8.08 µM] | activity change, negative = cytotoxicity [5] 12.2% [at 8.08 µM] | ratio activity, negative = MMP loss [10] 25.8% [at 8.08 µM] | fluorescence, relative to Rose Bengal [6] 0.0167% [at 3.72 µM] | fluorescence, % of fluorescein control [7] 0.0875% [at 3.72 µM] | fluorescence, % of triamterene [8] -0.166% [at 3.72 µM] | fluorescence, % of fluorescent control [9] -0.804% [at 3.72 µM]

CCC(=O)OC(C)c1ccccc1 (stereo unspecified)
inactive: outcome [1] | Potency [2] | Potency [4] | Potency [5] | outcome [6] | outcome [7] | outcome [8] | outcome [9]

OC(CCN1CCCCC1)(c1ccccc1)C1CC2C=CC1C2 (stereo unspecified)
inactive: outcome [1] | Potency [2] | outcome [3] | Potency [4] | Potency [5] | outcome [6] | outcome [7] | outcome [8] | outcome [9]

CCCCCCCCS(=O)(=O)Cl
inactive: outcome [1] | Potency [2] | Potency [4] | Potency [5] | Potency [10] | outcome [6] | outcome [7] | outcome [8] | outcome [9]

C=C(C)C(=O)OCCCCCCCC(C)C
inactive: outcome [1] | Potency [2] | outcome [3] | Potency [4] | outcome [6] | outcome [7] | outcome [8] | outcome [9]

CN1CCN(c2cc3c(cc2F)c(=O)c(C(=O)O)cn3-c2ccc(F)cc2)CC1
inactive: outcome [1] | Potency [2] | outcome [3] | Potency [4] | outcome [6] | outcome [7] | outcome [8] | outcome [9]

N#Cc1ccc(C2CCCc3cncn32)cc1 (stereo unspecified)
inactive: outcome [1] | Potency [2] | outcome [3] | Potency [4] | Potency [5] | outcome [6] | outcome [7] | outcome [9]

Cc1cc2c(cc1S(N)(=O)=O)S(=O)(=O)CCC2
inactive: outcome [1] | Potency [2] | outcome [3] | Potency [4] | Potency [5] | outcome [6] | outcome [7] | outcome [8] | outcome [9]

N=C(N)c1ccccc1
inactive: outcome [1] | Potency [2] | outcome [3] | Potency [4] | Potency [5] | outcome [6] | outcome [7] | outcome [8] | outcome [9]

FC(F)OC(Cl)C(F)(F)F (stereo unspecified)
inactive: outcome [1] | Potency [2] | Potency [4] | Potency [5] | Potency [10] | outcome [6] | outcome [7] | outcome [8] | outcome [9]

O=C1CCCC(=O)C1
inactive: outcome [1] | Potency [2] | Potency [4] | Potency [5] | Potency [10] | outcome [6] | outcome [7] | outcome [8] | outcome [9]
